{
  "source": "paper PMC4336329",
  "about": "(PLoS ONE, 2015)",
  "note": "The whole screen tested about 310,000 compounds, of which about 14,000 (4.5%) showed an effect of 50% or more. The effect is printed as a negative number. This excerpt belongs to a sample that is enriched for strong results.",
  "data": [
    {"target": "human ether-à-go-go-related gene (hERG) potassium channel (human, UniProt Q12809)", "sequence (Q12809 whole entry, looked up)": "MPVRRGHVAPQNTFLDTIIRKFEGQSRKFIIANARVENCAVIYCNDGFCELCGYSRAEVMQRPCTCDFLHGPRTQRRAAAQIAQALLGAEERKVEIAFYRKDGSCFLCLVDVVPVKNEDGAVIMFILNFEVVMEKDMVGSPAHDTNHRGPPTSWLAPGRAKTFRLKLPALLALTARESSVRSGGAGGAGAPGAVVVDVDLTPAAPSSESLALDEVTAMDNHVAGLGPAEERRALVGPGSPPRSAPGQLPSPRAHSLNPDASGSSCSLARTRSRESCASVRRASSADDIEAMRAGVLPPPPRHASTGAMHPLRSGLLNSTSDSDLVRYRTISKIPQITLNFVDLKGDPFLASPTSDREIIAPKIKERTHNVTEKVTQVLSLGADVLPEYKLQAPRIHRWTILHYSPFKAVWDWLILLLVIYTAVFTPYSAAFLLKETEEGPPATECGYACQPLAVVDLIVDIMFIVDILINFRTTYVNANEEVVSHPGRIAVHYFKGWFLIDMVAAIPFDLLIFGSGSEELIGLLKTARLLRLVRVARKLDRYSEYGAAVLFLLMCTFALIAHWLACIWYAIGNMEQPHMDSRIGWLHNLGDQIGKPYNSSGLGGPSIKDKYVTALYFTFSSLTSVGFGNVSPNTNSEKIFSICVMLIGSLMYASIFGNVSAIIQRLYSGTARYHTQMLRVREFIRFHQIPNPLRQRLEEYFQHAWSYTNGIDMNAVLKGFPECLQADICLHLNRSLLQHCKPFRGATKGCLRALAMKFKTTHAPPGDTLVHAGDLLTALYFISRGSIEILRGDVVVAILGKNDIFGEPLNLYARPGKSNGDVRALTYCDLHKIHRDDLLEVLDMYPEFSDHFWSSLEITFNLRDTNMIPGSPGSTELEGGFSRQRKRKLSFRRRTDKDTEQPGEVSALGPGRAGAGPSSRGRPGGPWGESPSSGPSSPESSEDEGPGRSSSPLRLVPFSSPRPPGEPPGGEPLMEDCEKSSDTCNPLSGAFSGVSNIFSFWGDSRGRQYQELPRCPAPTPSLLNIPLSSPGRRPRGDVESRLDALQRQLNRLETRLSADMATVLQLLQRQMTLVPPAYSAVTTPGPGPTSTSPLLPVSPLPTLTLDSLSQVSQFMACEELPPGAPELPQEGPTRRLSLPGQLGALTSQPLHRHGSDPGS", "assay": "primary screen, population patch clamp on CHO cells stably expressing hERG; higher = less effect of the substance", "units": {"hERG current change (%, negative = inhibition) at 10uM": "%"}, "values": [
      {"compound": "CC12CN3CC(C)(CN(C1)C3c1cccnc1)C2=O", "note": "(stereo not drawn);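 note: peak tail current of the secondary pulse compared with the same well before compound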", "hERG current change (%, negative = inhibition) at 10uM": -0.24},
      {"compound": "CC(=O)N1CCN(c2nc(C)nc3sc4c(c23)CCC(C)C4)CC1", "note": "(stereo not drawn)", "hERG current change (%, negative = inhibition) at 10uM": -19.3},
      {"compound": "COc1cccc(=O)c2c(C)oc(C)c12", "hERG current change (%, negative = inhibition) at 10uM": 3.11},
      {"compound": "O=C(CSc1cccc[n+]1[O-])Nc1ccc(C(F)(F)F)cc1[N+](=O)[O-]", "hERG current change (%, negative = inhibition) at 10uM": 4.31},
      {"compound": "CCN(C(=O)c1ccc(Cl)c([N+](=O)[O-])c1)c1ccccc1", "hERG current change (%, negative = inhibition) at 10uM": -5.95},
      {"compound": "COc1ccc2[nH]c3c(c2c1)CCN=C3C", "hERG current change (%, negative = inhibition) at 10uM": -18.2},
      {"compound": "O=C(NCCCc1ccncc1)C1CCC(=O)N(Cc2cccc(C(F)(F)F)c2)C1", "note": "(stereo not drawn)", "hERG current change (%, negative = inhibition) at 10uM": -18.7},
      {"compound": "O=C(COc1ccc(Cl)cc1)N1CCN(S(=O)(=O)c2ccccc2)CC1", "hERG current change (%, negative = inhibition) at 10uM": -54.6},
      {"compound": "O=C(CSc1nc2ccccc2[nH]1)c1ccco1", "hERG current change (%, negative = inhibition) at 10uM": -4.74},
      {"compound": "COc1ccc(C2=NC(CO)(CO)CO2)cc1", "hERG current change (%, negative = inhibition) at 10uM": 19},
      {"compound": "COCC(=O)N1CCCC(C(=O)c2ccc(-c3ccccc3)c(F)c2)C1", "note": "(stereo not drawn)", "hERG current change (%, negative = inhibition) at 10uM": -23.3},
      {"compound": "COc1cc(/C=N/N2CCN(c3ccccc3OC)CC2)ccc1OC(C)=O", "hERG current change (%, negative = inhibition) at 10uM": 17.2},
      {"compound": "CN1CCN(C(=O)/C(=C/c2cn(S(=O)(=O)N(C)C)c3ccccc23)NC(=O)c2ccccc2)CC1", "hERG current change (%, negative = inhibition) at 10uM": 0.665},
      {"compound": "Cc1ccc(S(=O)(=O)Nc2ccc(S(=O)(=O)Nc3cc(C)nc(C)n3)cc2)cc1", "hERG current change (%, negative = inhibition) at 10uM": 23.3},
      {"compound": "CCN(CC(=O)NCc1ccc(Cl)cc1)C(=O)CCOc1ccccc1C", "hERG current change (%, negative = inhibition) at 10uM": -71},
      {"compound": "CCn1c(=O)c2sccc2n2c(CCCC(=O)NCCc3ccc(S(N)(=O)=O)cc3)nnc12", "hERG current change (%, negative = inhibition) at 10uM": -4.96},
      {"compound": "O=C(c1cc2ccccc2oc1=O)N(Cc1ccco1)Cc1cccs1", "hERG current change (%, negative = inhibition) at 10uM": -58.3},
      {"compound": "O=C(c1cn(-c2ccccc2)nc1-c1ccc(F)cc1)N1CCCCC1", "hERG current change (%, negative = inhibition) at 10uM": -10.6},
      {"compound": "COc1ccc(C(=O)NC(C)c2ccncc2)cc1S(=O)(=O)N(C)Cc1ccccc1", "note": "(stereo not drawn)", "hERG current change (%, negative = inhibition) at 10uM": -61},
      {"compound": "COc1ccc(C)cc1-n1nnnc1SCC1CCCCO1", "note": "(stereo not drawn)", "hERG current change (%, negative = inhibition) at 10uM": -14.8},
      {"compound": "CN(C)CCCN(C(=O)c1ccc(S(=O)(=O)N2CCCCC2)cc1)c1nc2cc3c(cc2s1)OCO3.Cl", "hERG current change (%, negative = inhibition) at 10uM": -70.4},
      {"compound": "C/C(=N\\NC(=O)c1ccccc1O)c1cccc(NC(=O)c2ccccc2)c1", "hERG current change (%, negative = inhibition) at 10uM": -0.335},
      {"compound": "COc1ccc(CC(=O)Nc2ccc(N3CCOCC3)cc2)cc1S(=O)(=O)N1CCOCC1", "hERG current change (%, negative = inhibition) at 10uM": 0.936},
      {"compound": "OCCC1CN(Cc2ccncc2)CCN1C1CCCC1", "note": "(stereo not drawn)", "hERG current change (%, negative = inhibition) at 10uM": -8.58},
      {"compound": "CN1CCN(CCCNC(=O)c2ccc(NC(=O)C3=CSCCO3)cc2)CC1", "hERG current change (%, negative = inhibition) at 10uM": 11.5},
      {"compound": "Fc1cccc(Cc2noc(CN3CCN(C4CCc5ccccc5C4)CC3)n2)c1", "note": "(stereo not drawn)", "hERG current change (%, negative = inhibition) at 10uM": -78.6},
      {"compound": "Cc1c(Cl)c([N+](=O)[O-])nn1CC(=O)N1CCN(C23CC4CC(CC(C4)C2)C3)CC1", "hERG current change (%, negative = inhibition) at 10uM": 19.9},
      {"compound": "CC1(c2nnc(-c3ccc(Cl)cc3)o2)CC(c2c(Cl)cccc2Cl)=NO1", "note": "(stereo not drawn)", "hERG current change (%, negative = inhibition) at 10uM": 1.13},
      {"compound": "O=C1c2ccccc2C(=O)N1c1ccc(S(=O)(=O)N2CCCCC2)cc1", "hERG current change (%, negative = inhibition) at 10uM": 15.4},
      {"compound": "COc1ccc(N(CC(=O)NCCOc2ccccc2)S(=O)(=O)c2ccc(C)cc2)cc1", "hERG current change (%, negative = inhibition) at 10uM": -54.8},
      {"compound": "C=CCSc1n[nH]c(-c2cccs2)n1", "hERG current change (%, negative = inhibition) at 10uM": 14.4},
      {"compound": "O=C(Cc1ccc([N+](=O)[O-])cc1)N/N=C/c1cccnc1", "hERG current change (%, negative = inhibition) at 10uM": -9.63},
      {"compound": "CCC1=C(OC(=O)N(CC)CC)N2C(=O)OC(=NCC(=O)OC)[C@]2(C)[C@H]2C1=CC[C@H]1C(=O)NC(=O)[C@H]12", "hERG current change (%, negative = inhibition) at 10uM": -15.5},
      {"compound": "O=C(CCS(=O)(=O)c1ccc(Br)cc1)NCc1cccs1", "hERG current change (%, negative = inhibition) at 10uM": -11.5},
      {"compound": "Cc1nn(-c2ccccc2)c(C)c1C(=O)OCC(=O)N1CC(=O)Nc2ccccc21", "hERG current change (%, negative = inhibition) at 10uM": 1.89},
      {"compound": "N#Cc1cnc(Nc2ccc(F)cc2)nc1N", "hERG current change (%, negative = inhibition) at 10uM": -2.18},
      {"compound": "CCOc1ccc(NC(=O)CN(C)C(=O)c2cc(-c3ccncc3)nc3ccccc23)cc1OCC", "hERG current change (%, negative = inhibition) at 10uM": -58.6},
      {"compound": "CCOC(=O)C1CCN(C(=O)Cn2cnc3sc(C)c(S(=O)(=O)N4CCCCC4)c3c2=O)CC1", "hERG current change (%, negative = inhibition) at 10uM": -35.5},
      {"compound": "O=C(N1CCCCCC1)n1c(Cc2ccccc2)nc2ccccc21", "hERG current change (%, negative = inhibition) at 10uM": -30.5},
      {"compound": "CCc1noc(C)c1C(=O)Nc1cc(S(=O)(=O)N2CCOCC2)ccc1OC(C)C", "hERG current change (%, negative = inhibition) at 10uM": -45.1},
      {"compound": "COc1cccc(N(CC(=O)N/N=C(\\C)c2cccs2)S(C)(=O)=O)c1", "hERG current change (%, negative = inhibition) at 10uM": 6.58},
      {"compound": "CCCNC(=O)c1ccc(N2CCC3(CC2)CC(c2cccc(Br)c2)=NO3)c([N+](=O)[O-])c1", "hERG current change (%, negative = inhibition) at 10uM": -14.2},
      {"compound": "O=C(CSc1nnc(-c2ccccc2Cl)o1)Nc1ccccn1", "hERG current change (%, negative = inhibition) at 10uM": 14.9},
      {"compound": "CSc1ccccc1C(=O)C1CCCN(Cc2ccn[nH]2)C1", "note": "(stereo not drawn)", "hERG current change (%, negative = inhibition) at 10uM": -8.34},
      {"compound": "CCOc1cccc(C(=O)Nc2ccc3oc(-c4cccnc4)nc3c2)c1", "hERG current change (%, negative = inhibition) at 10uM": -9.4},
      {"compound": "CC(=O)c1ccccc1OCC(O)CN1CCN(C(c2ccccc2)c2ccccc2)CC1", "note": "(stereo not drawn)", "hERG current change (%, negative = inhibition) at 10uM": -66.7},
      {"compound": "O=C(/C=C/c1ccc(Cl)cc1)N1CCN(c2ccc([N+](=O)[O-])c(N3CCOCC3)c2)CC1", "hERG current change (%, negative = inhibition) at 10uM": -72.4},
      {"compound": "O=C(Cn1cc[n+](CC(=O)c2ccccc2)c1)c1ccccc1.[Br-]", "hERG current change (%, negative = inhibition) at 10uM": 0.024},
      {"compound": "OCCC1CN(Cc2cnc(-c3ccc(Cl)cc3)nc2)CCN1C1CCCCC1", "note": "(stereo not drawn)", "hERG current change (%, negative = inhibition) at 10uM": -73.6},
      {"compound": "C=C(C)CSc1nc2c(c(=O)[nH]c(=O)n2C)n1Cc1ccccc1", "hERG current change (%, negative = inhibition) at 10uM": -12.3},
      {"compound": "CO/N=C(\\Cn1ncc(N2CCCC2)c(Br)c1=O)c1ccc(Cl)cc1", "hERG current change (%, negative = inhibition) at 10uM": -57.5},
      {"compound": "COc1ccc(NC(=O)n2ncc3cc(Cl)ccc32)cc1OC", "hERG current change (%, negative = inhibition) at 10uM": 21.3},
      {"compound": "Cc1ccccc1NC(=S)N(CCCN1CCCCC1)Cc1ccco1", "hERG current change (%, negative = inhibition) at 10uM": -45.4},
      {"compound": "CCCCN(C(=O)c1ccc(-c2ccc(Cl)cc2)o1)c1c(N)n(CCC)c(=O)[nH]c1=O", "hERG current change (%, negative = inhibition) at 10uM": 0.856},
      {"compound": "COc1ccc(C(=O)N/C(=C\\c2ccccc2)C(=O)NCc2cccnc2)cc1", "hERG current change (%, negative = inhibition) at 10uM": -70.8},
      {"compound": "c1ccc(CN2CCN(c3ncccn3)CC2)cc1", "hERG current change (%, negative = inhibition) at 10uM": 11.6},
      {"compound": "Cc1ccc(-c2nc3ccccc3c(=O)n2-c2ccc(O)cc2)cc1", "hERG current change (%, negative = inhibition) at 10uM": -3.92},
      {"compound": "CC(=O)c1ccc(NC(=O)CSc2nc(N3CCOCC3)nc(N3CCOCC3)n2)cc1", "hERG current change (%, negative = inhibition) at 10uM": -7.67},
      {"compound": "OC1CCN(C(=S)NCCc2ccccc2)CC1", "hERG current change (%, negative = inhibition) at 10uM": -0.627},
      {"compound": "O=C(CCn1nnc2ccccc21)N1CCC(O)(c2cccc(F)c2)CC1", "hERG current change (%, negative = inhibition) at 10uM": 4.12}
    ]}
  ]
}
